Screens as filed in PubChem BioAssay.
The list is a sample of the results.
aSyn 5UTR act = Activators working through SNCA 5'UTR binding (MLPCN); activity score, % (tested at 7.5 µM), hits read low; hit rate 7.1% among 300,000; alpha-synuclein 5'UTR reporter, activators screen; in the data active = activity score below about -60%
* = called active by the depositor.

SMILES | aSyn 5UTR act
CCOC(=O)C1=C(CSc2nc(-c3ccccc3)ccc2C#N)OC(N)=C(C#N)C1c1ccc(OC)cc1 (stereo not drawn) | -184*
Cc1ccn2cc(CSc3ccccc3N)nc2c1 | -97*
COC(=O)c1cc(-c2c(C)nn(-c3ccccc3)c2C)n[nH]1 | -87*
CC(C)(C)c1ccc(SCCc2cccnc2)cc1 | -123*
Cc1ccc2nc(N(CCN3CCOCC3)C(=O)CCS(=O)(=O)c3ccccc3)sc2c1 | -93*
CCc1ccc(-c2ccc(SCC(=O)Nc3nnc(C)s3)nn2)cc1 | -83*
COc1ccc(-c2cc(-c3c(O)c(OC)c4occc4c3OC)[nH]n2)cc1OC | -71*
Cc1cc(C)nc(SCc2csc(-c3ccccc3)n2)n1 | -91*
O=C(CC(Nc1ccc(Cl)cc1)C(=O)O)c1ccccc1 (stereo not drawn) | -69*
O=c1oc2ccccc2cc1-c1nnc(NCc2ccco2)s1 | -131*
COc1ccc(NC(=O)/C(C#N)=C/c2ccc(Br)o2)cc1 | -66*
COc1cccc2cc(-c3cn4ccc(C)cc4n3)c(=O)oc12 | -88*
CN(C)c1nc(-c2ccc([N+](=O)[O-])cc2)cs1 | -123*
Cc1ccc(-c2nc(NCC3CCCO3)sc2C)cc1 (stereo not drawn) | -94*
O=C(COc1cc(F)ccc1[N+](=O)[O-])Nc1cccc(Br)c1 | -71*
CC(C)NC(=O)CCc1nnc(Cc2cccc(C(F)(F)F)c2)o1 | -95*
O=c1[nH]nc(SCc2nc3ccccc3s2)n1C1CC1 | -144*
COc1ccc(-c2nc(CS(=O)CC(=O)NCCCN3CCCC(C)C3)c(C)o2)cc1OC (stereo not drawn) | -101*
COc1cc(NC(=O)c2ccc([N+](=O)[O-])o2)ccc1NC(=O)c1cccs1 | -82*
O=[N+]([O-])c1ccc(-c2cn3ccccc3n2)cc1 | -148*
COc1ccccc1C(=O)NNC(=S)NC(=O)c1cc(OC)c(OC)c(OC)c1 | 73
COCCCNC(=S)NNC(=S)Nc1ccc(F)cc1F | -106*
Cn1nc(OC(=O)Nc2ccc(Cl)cc2)cc1C(F)(F)F | -85*
CCCN(CCC)CCCNC(=S)Nc1ccc2nc(N3CCCC3)cc(C)c2c1 | -72*
C=CCSc1nc2c(cnn2-c2ccccc2)c(=O)n1N | 74
SMILES | aSyn 5UTR act
COc1cc(Cl)ccc1OCc1cc(C(=O)N2C[C@]3(C)C[C@H]2CC(C)(C)C3)no1 | -87*
CN(C)/C=N/C(=S)Nc1ccc(Br)cc1F | -108*
Cc1ccc2nc(SCc3nc4ccccc4c(=O)[nH]3)[nH]c2c1 | -140*
NC1=NC(=O)/C(=C\c2cc([N+](=O)[O-])ccc2Cl)S1 | -95*
Cc1ccc(COc2ccc3c(c2)OCO3)cc1 | -114*
O=C(CN1CCCCC1)Nc1nnc(-c2ccccc2)s1 | -77*
Cc1ccc(NC(=O)/C(C#N)=C/c2ccc(C)s2)c(C)c1 | -92*
Cc1ccc(NC(=O)C2COc3ccccc3O2)c(C)c1 (stereo not drawn) | -110*
Cc1sc(NC(=O)CN2CCCC2)nc1-c1ccc2c(c1)CCN2C(=O)c1cccc(F)c1 | -69*
CCN(CC)C(=O)Cn1cc(S(=O)(=O)CC(=O)Nc2ccc3c(c2)OCCO3)c2ccccc21 | -82*
O=C(/C=C/c1ccco1)NC(=S)Nc1ccc(N2CCCC2)cc1 | -70*
O=C(N/N=C/C(Br)=C/c1ccccc1)c1ccccc1F | -201*
COc1cccc(-c2nnc(-c3ccccc3[N+](=O)[O-])o2)c1 | -136*
CN(C)C(=O)c1cc(C(=O)c2ccc(Cl)cc2Cl)c[nH]1 | -94*
O=C(N/N=C/c1ccc2c(c1)OCO2)c1cccc(NC(=O)c2ccccc2Cl)c1 | -158*
CC(C)(C)c1ccc(-c2csc(NC(=O)CN3C(=O)NC4(CCCCC4)C3=O)n2)cc1 | -79*
Cc1ccnc(SCC(=O)N2CCc3ccccc32)n1 | -87*
COc1ccc(Br)c(C(=O)Nc2nc3ccccc3[nH]2)c1 | -87*
Oc1ccc(/C=N/Nc2ncnc3c2ncn3Cc2ccccc2)cc1O | -67*
Cc1sc2ncnc(SCC(=O)c3cccs3)c2c1C | -73*
COc1ccc(NC(=O)c2ccccc2NC(=O)CSc2ccc(Cl)cc2)cc1 | -67*
Fc1ccc(NC(=S)NN=C2CCCCCC2)cc1 | -75*
O=C(CCSc1nc2ccccc2s1)N/N=C/c1c(O)ccc2ccccc12 | 66
COc1ccc(/C(N)=N/OC(=O)c2ccc(C)c([N+](=O)[O-])c2)cc1 | -165*
O=C(c1ccccc1-c1nc(-c2ccc(Cl)cc2)no1)N1CCCC1 | -251*
SMILES | aSyn 5UTR act
O=C(Nc1cccc(F)c1)Nc1ccc(Cl)cn1 | -135*
Cc1ccc2cc(CCNC(=O)c3cccs3)c(=O)[nH]c2c1C | -190*
Cc1c(-c2ccccc2)[nH]n2c(=O)c3c(nc12)CCCC3 | -166*
COc1cccc(C(=O)Nc2nnc(-c3ccccc3)s2)c1OC | -113*
CC(=O)c1ccc(NC(=S)NC(=O)/C=C/c2ccccc2)cc1 | -104*
O=C(/C=C/c1ccco1)Nc1cccnc1 | -122*
CN1CCN(/N=C/c2ccc(-c3ccc([N+](=O)[O-])cc3Cl)o2)CC1 | -104*
CC(Sc1nncn1C)C(=O)Nc1nnc(-c2ccccc2)s1 (stereo not drawn) | -83*
Cc1cc([N+](=O)[O-])ccc1NC(=O)c1cc2ccccc2o1 | -115*
Cc1csc(SCC(=O)Nc2nc(-c3ccccc3)cs2)n1 | -80*
COC(=O)c1ccc(COn2nnc3ccccc32)cc1 | -130*
Cc1ccc2nc(-c3ccc(NC(=S)NC4CC(C)(C)NC(C)(C)C4)cc3)sc2c1 | 121
O=C(COc1ncnc2ccccc12)c1ccc2c(c1)OCCO2 | -88*
Cc1nn(C)cc1CNC(=O)Nc1cccc(Cl)c1 | -169*
Cc1cc(N/N=C/c2ccccc2Br)nc2ccccc12 | -196*
Cc1cc2oc(C(=O)Nc3nonc3C)c(C)c2cc1Cl | -88*
COc1cccc(/C=N/Nc2nc(Nc3ccc([N+](=O)[O-])cc3)nc(N3CCCC3)n2)c1O | 65
CCCN1CCN(CCCNC(=O)c2ccc3nc(N4CCCCC4)sc3c2)CC1 | -214*
CCOC(=O)Nc1ccc(Cc2ccncc2)cc1 | -63*
O=S(=O)(c1ccccc1F)N1CCN(c2nc3ccccc3s2)CC1 | -116*
Cn1c(CSc2ccccc2)c(C#N)c2ccccc21 | -131*
CN(C)c1ccc(N=Nc2ccccc2C(=O)OCC(=O)N(C)c2ccccc2)cc1 | -83*
Cc1ccc(C(=O)N2C(CC(=O)Nc3ccc(Cl)cc3)C(=O)NC3CCCCC32)cc1 (stereo not drawn) | -72*
C/C(=N\NC(=O)c1cccc(C)c1O)c1ccc(NC(=O)Cc2ccccc2)cc1 | -74*
COc1ccc(-c2nsc3c(N4CCCCC4)ncnc23)cc1 | 85
SMILES | aSyn 5UTR act
O=C(O)CC/C(=N/NC(=O)c1cccs1)c1ccccc1 | -167*
Cc1cc(C)c2oc(-c3cccc(N)c3)nc2c1 | -132*
COc1cc(-c2nnc3n2N=C(c2ccccc2)CS3)cc(OC)c1OC | 63
CC1CCC(NC(=O)c2cccc(S(=O)(=O)N3CCN(c4ccc(F)cc4)CC3)c2)CC1 (stereo not drawn) | -72*
CC(C)(C)C(=O)Nc1nnc(SCc2ccc(F)cc2)s1 | -82*
c1ccc(Oc2ccc3ccccc3n2)cc1 | -129*
Nc1nn(-c2ccccc2)nc1C(=O)OCc1ccccc1 | -63*
COCOc1ccc(-c2cc(=O)c3c(O)cc(OCOC)cc3o2)cc1 | -127*
c1ccc(CSc2ccc(-c3cccs3)nn2)nc1 | -102*
Cc1cccc(C(=O)CC(=O)c2cc(Cl)ccc2O)c1 | 64
Cc1nn(C)c(C)c1/C=C(/C(=O)C(C)(C)C)n1cncn1 | 89
Cc1nc2cc(NCc3nc4ccccc4n3Cc3ccccc3)ccc2n1C | -96*
O=C(Nc1nc2cc3c(cc2s1)OCO3)c1ccco1 | 80
O=C(Nc1ccc(N2CCOCC2)nc1)c1ccc(Cl)cc1 | -73*
